Source: PubChem BioAssay (EPA / NIEHS)
Results filed as inconclusive are left out. Active and inactive are the calls of the source. Rule for the calls, unless noted: active = hit-call score of the fitted dose curve at least 0.9, where 1 is the maximum; inactive = score below 0.9.

Tests used:
[1] = molecular target: human RAR-related Orphan Receptor gamma (RORg), RORC (gene 6097) (UniProt P51449); experiment: ATG_RORg_TRANS: Attagene TRANS-FACTORIAL HepG2 Assay for human RAR-related Orphan Receptor gamma (RORg) (AID 2283011; active = hit-call score of the fitted dose curve at least 0.9, where 1 is the maximum)
Method in brief: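 Transient MRTU transfection of HepG2 (TRANS format, exogenous NR-Gal4 chimera). 24 h dosing. Total RNA → oligo(dT) RT → PCR → 6-FAM labelling → HpaI cut → CE. Gain vs DMSO.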

[2] = molecular target: Retinoic acid receptor RXR-alpha (Homo sapiens) (UniProt P19793); experiment: ATG_RXRa_TRANS: Attagene TRANS-FACTORIAL HepG2 Assay for human Retinoid X Receptor alpha (RXRa) (AID 2283012; active = hit-call score of the fitted dose curve at least 0.9, where 1 is the maximum)
Method in brief: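 HepG2 cells transiently transfected with multiplexed GAL4-UAS reporter units and chimeric NR-GAL4 fusions, dosed 24 h. Reporter mRNA measured by RT-PCR, FAM labelling, HpaI digestion and capillary electrophoresis; gain-of-signal fitted relative to DMSO baseline.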

[3] = molecular target: human Retinoid X Receptor beta (RXRb), RXRB (gene 6257) (UniProt P28702); experiment: ATG_RXRb_TRANS: Attagene TRANS-FACTORIAL HepG2 Assay for human Retinoid X Receptor beta (RXRb) (AID 2283013; active = hit-call score of the fitted dose curve at least 0.9, where 1 is the maximum)
Method in brief: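 HepG2 cells transiently transfected with multiplexed reporter units driven by GAL4-UAS and exogenous chimeric NR-Gal4 proteins; treated 24 h. Reporter mRNA measured by RT-PCR, 6-FAM labelling and capillary electrophoresis; gain-of-signal fitted versus DMSO baseline.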

[4] = read-out: Interleukin-1 alpha (IL1a), IL1A (gene 3552); experiment: BSK_BE3C_IL1a: BioMAP Diversity Plus: BE3C Assay for Interleukin-1 alpha (IL1a) Biomarker Activity (AID 2283016); details: primary human bronchial epithelial cells; actives raise or lower the signal
Method in brief: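 Human primary bronchial epithelial cells (BE3C system) were dosed with compound and IL-1a measured by ELISA 24 h later. Activity was fitted bidirectionally against DMSO baseline; cytotoxicity was tracked in parallel cultures by SRB total-protein staining.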

[5] = read-out: Monocyte Chemoattractant Protein-1 (MCP1), CCL2 (gene 6347); experiment: BSK_3C_MCP1: BioMAP Diversity Plus: 3C Assay for Monocyte Chemoattractant Protein-1 (MCP1) Biomarker Activity (AID 2283017); details: primary human endothelial cells (HUVEC); actives raise or lower the signal
Method in brief: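 HUVEC, 3C system; 24 h chemical exposure; MCP-1 by ELISA; bidirectional curve fit vs DMSO baseline.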

[6] = read-out: Monocyte Chemoattractant Protein-1 (MCP1), CCL2 (gene 6347); experiment: BSK_4H_MCP1: BioMAP Diversity Plus: 4H Assay for Monocyte Chemoattractant Protein-1 (MCP1) Biomarker Activity (AID 2283018); details: primary human endothelial cells (HUVEC); actives raise or lower the signal
Method in brief: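 Human umbilical vein endothelial cells (4H system) dosed with chemical; MCP-1 measured by ELISA 24 h after dosing. Bidirectional curve fitting against DMSO negative control as baseline; parallel SRB total-protein staining tracks overt cytotoxicity.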

[7] = read-out: Human Leukocyte Antigen - DR isotype (HLADR), HLA-DRA (gene 3122); experiment: BSK_3C_HLADR: BioMAP Diversity Plus: 3C Assay for Human Leukocyte Antigen - DR isotype (HLADR) Biomarker Activity (AID 2283019); details: primary human endothelial cells (HUVEC); actives raise or lower the signal;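 note: ELISA of cell-surface HLA-DR on HUVEC 24 h after dosing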
Method in brief: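 HUVEC, 3C stimulation, 24 h post-dose; HLA-DR by ELISA; bidirectional curve fit vs DMSO baseline; gain or loss of signal scored.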

[8] = read-out: Interleukin-8 (IL8), CXCL8 (gene 3576); experiment: BSK_3C_IL8: BioMAP Diversity Plus: 3C Assay for Interleukin-8 (IL8) Biomarker Activity (AID 2283020); details: primary human endothelial cells (HUVEC); actives raise or lower the signal
Method in brief: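 Primary human umbilical vein endothelial cells (3C system) were exposed to test chemical for 24 h, then IL-8 was quantified by ELISA. Responses were fitted bidirectionally against DMSO vehicle as baseline.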

[9] = molecular target: human Vitamin D Receptor (VDR), VDR (gene 7421) (UniProt P11473); experiment: ATG_VDR_TRANS: Attagene TRANS-FACTORIAL HepG2 Assay for human Vitamin D Receptor (VDR) (AID 2283022; active = hit-call score of the fitted dose curve at least 0.9, where 1 is the maximum)
Method in brief: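 RT-PCR/capillary electrophoresis read-out of reporter mRNA induction in transiently transfected HepG2; 24 h dosing; chimeric NR-Gal4 (TRANS format); gain-of-signal fit against DMSO baseline.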

[10] = BSK_3C_SRB: Viability Assessment in the BioMAP Diversity Plus: 3C Assay (AID 2283023); details: primary human endothelial cells (HUVEC);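 note: cells read 24 h after compound dosing; fitted both ways against DMSO so a hit may be signal rise or drop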
Method in brief: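 HUVEC, 24 h post-dose; 10% TCA fix, 0.1% SRB stain, A560 nm. Bidirectional curve fit vs DMSO negative control.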

[11] = read-out: Matrix Metallopeptidase 1 (MMP1), MMP1 (gene 4312); experiment: BSK_BE3C_MMP1: BioMAP Diversity Plus: BE3C Assay for Matrix Metallopeptidase 1 (MMP1) Biomarker Activity (AID 2283024); details: primary human bronchial epithelial cells; actives raise or lower the signal
Method in brief: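 Primary human bronchial epithelial cells were dosed with test chemicals, and MMP1 levels were measured by ELISA 24 h later. Data were fitted bidirectionally against DMSO as the negative control and activity baseline.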

[12] = BSK_3C_Vis: BioMAP Diversity Plus: 3C Assay for Morphology Visualization (AID 2283025); details: primary human endothelial cells (HUVEC);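 note: fitted both ways so gain or loss versus DMSO counts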
Method in brief: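 Human umbilical vein endothelial cells in the 3C system were imaged by light microscopy 24 h after chemical dosing to record cell morphology. Activity was fitted bidirectionally against DMSO as negative control and baseline; the endpoint serves as a background control.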

[13] = read-out: Pselectin, SELP (gene 6403); experiment: BSK_4H_Pselectin: BioMAP Diversity Plus: 4H Assay for Pselectin Biomarker Activity (AID 2283026); details: primary human endothelial cells (HUVEC); actives raise or lower the signal
Method in brief: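 Primary human umbilical vein endothelial cells were exposed to test chemical for 24 h, then cell-surface P-selectin was quantified by ELISA. Activity was fitted bidirectionally against DMSO as negative control and baseline.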

[14] = BSK_4H_SRB: Viability Assessment in the BioMAP Diversity Plus: 4H Assay (AID 2283027); details: primary human endothelial cells (HUVEC);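 note: cells exposed to compound for 24 h before staining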
Method in brief: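 Absorbance at 560 nm of SRB-stained total protein served as the viability read-out in confluent primary human umbilical vein endothelium 24 h after chemical treatment. Curves were fitted bidirectionally against DMSO as negative control.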

[15] = BSK_BE3C_SRB: Viability Assessment in the BioMAP Diversity Plus: BE3C Assay (AID 2283028); details: primary human bronchial epithelial cells
Method in brief: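 Primary human bronchial epithelium; chemical dosing, 24 h; 10% TCA fix, 0.1% SRB stain, A560; bidirectional fit vs DMSO baseline.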

[16] = read-out: Thrombomodulin, THBD (gene 7056); experiment: BSK_3C_Thrombomodulin: BioMAP Diversity Plus: 3C Assay for Thrombomodulin Biomarker Activity (AID 2283029); details: primary human endothelial cells (HUVEC); actives raise or lower the signal
Method in brief: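 Primary human umbilical vein endothelial cells (3C system) were exposed to chemical for 24 h, then thrombomodulin levels were measured by ELISA. Activity was fitted bidirectionally against the DMSO negative control as baseline.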

[17] = read-out: Urokinase-type plasminogen activator receptor (uPAR), PLAUR (gene 5329); experiment: BSK_4H_uPAR: BioMAP Diversity Plus: 4H Assay for Urokinase-type plasminogen activator receptor (uPAR) Biomarker Activity (AID 2283030); details: primary human endothelial cells (HUVEC); actives raise or lower the signal
Method in brief: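 HUVEC, 24 h post-dose; uPAR by ELISA; bidirectional fit vs DMSO baseline.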

[18] = molecular target: human Thyroid Receptor alpha (THRa1), THRA (gene 7067) (UniProt P10827); experiment: ATG_THRa1_TRANS: Attagene TRANS-FACTORIAL HepG2 Assay for human Thyroid Receptor alpha (THRa1) (AID 2283014; active = hit-call score of the fitted dose curve at least 0.9, where 1 is the maximum)
Method in brief: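 Transient HepG2 transfection, NR-Gal4 chimera driving GAL4-UAS reporters; 24 h compound exposure; total RNA, oligo(dT) RT, PCR, fluorescent primer extension, capillary electrophoresis. Upward direction vs DMSO control.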

Measured: outcome

Sequence of Retinoic acid receptor RXR-alpha (Homo sapiens) (P19793 whole entry, looked up, the tested form may be a part): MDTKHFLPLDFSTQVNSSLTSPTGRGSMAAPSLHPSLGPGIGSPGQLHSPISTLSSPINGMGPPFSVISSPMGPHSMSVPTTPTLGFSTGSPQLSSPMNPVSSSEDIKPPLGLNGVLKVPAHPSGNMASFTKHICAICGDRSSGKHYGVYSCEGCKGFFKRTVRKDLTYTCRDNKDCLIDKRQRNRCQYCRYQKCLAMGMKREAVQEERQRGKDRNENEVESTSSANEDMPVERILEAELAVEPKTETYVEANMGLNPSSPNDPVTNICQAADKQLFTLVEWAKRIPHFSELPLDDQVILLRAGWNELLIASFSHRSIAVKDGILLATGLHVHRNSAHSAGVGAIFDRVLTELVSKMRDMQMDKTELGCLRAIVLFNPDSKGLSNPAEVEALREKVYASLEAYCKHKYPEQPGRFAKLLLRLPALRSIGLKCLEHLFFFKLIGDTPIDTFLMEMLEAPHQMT
Sequence of human RAR-related Orphan Receptor gamma (RORg), RORC (gene 6097) (P51449 whole entry, looked up, the tested form may be a part): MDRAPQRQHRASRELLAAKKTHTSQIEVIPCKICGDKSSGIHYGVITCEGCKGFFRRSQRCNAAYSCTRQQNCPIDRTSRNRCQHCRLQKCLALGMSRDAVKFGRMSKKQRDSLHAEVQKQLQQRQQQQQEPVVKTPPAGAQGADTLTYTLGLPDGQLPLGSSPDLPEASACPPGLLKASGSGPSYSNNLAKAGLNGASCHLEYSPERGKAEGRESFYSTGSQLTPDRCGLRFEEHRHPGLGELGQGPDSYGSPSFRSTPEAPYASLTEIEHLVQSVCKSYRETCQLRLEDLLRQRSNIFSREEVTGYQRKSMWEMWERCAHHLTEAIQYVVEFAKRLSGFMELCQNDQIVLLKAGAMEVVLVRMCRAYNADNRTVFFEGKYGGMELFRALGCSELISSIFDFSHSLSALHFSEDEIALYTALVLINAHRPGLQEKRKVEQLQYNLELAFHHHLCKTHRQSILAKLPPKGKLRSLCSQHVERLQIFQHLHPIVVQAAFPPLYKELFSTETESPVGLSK
Sequence of human Thyroid Receptor alpha (THRa1), THRA (gene 7067) (P10827 whole entry, looked up, the tested form may be a part): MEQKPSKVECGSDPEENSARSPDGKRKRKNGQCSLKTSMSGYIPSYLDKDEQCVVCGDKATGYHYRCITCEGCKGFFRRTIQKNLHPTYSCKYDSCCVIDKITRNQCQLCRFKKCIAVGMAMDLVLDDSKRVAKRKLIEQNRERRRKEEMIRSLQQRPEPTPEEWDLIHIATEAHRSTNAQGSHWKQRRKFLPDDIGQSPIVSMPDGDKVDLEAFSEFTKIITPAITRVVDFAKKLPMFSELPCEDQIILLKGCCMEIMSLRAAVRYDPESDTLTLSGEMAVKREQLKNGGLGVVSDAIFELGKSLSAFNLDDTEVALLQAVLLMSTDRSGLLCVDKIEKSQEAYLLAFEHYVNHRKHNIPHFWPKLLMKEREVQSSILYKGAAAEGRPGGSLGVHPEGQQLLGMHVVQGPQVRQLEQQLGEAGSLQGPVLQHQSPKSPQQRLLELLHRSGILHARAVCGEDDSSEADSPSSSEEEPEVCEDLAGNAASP
Sequence of human Vitamin D Receptor (VDR), VDR (gene 7421) (P11473 whole entry, looked up, the tested form may be a part): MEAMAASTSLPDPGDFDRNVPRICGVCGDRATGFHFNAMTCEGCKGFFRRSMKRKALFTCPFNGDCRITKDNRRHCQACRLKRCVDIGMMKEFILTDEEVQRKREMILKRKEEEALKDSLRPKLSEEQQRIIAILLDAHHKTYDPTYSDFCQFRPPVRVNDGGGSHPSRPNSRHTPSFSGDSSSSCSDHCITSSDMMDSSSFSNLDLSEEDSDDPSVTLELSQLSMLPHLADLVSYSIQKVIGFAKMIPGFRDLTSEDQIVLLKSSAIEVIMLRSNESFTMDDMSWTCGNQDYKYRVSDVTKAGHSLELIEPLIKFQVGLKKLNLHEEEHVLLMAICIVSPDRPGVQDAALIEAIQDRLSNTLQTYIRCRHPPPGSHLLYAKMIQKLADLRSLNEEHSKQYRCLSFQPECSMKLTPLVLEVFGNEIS
Sequence of human Retinoid X Receptor beta (RXRb), RXRB (gene 6257) (P28702 whole entry, looked up, the tested form may be a part): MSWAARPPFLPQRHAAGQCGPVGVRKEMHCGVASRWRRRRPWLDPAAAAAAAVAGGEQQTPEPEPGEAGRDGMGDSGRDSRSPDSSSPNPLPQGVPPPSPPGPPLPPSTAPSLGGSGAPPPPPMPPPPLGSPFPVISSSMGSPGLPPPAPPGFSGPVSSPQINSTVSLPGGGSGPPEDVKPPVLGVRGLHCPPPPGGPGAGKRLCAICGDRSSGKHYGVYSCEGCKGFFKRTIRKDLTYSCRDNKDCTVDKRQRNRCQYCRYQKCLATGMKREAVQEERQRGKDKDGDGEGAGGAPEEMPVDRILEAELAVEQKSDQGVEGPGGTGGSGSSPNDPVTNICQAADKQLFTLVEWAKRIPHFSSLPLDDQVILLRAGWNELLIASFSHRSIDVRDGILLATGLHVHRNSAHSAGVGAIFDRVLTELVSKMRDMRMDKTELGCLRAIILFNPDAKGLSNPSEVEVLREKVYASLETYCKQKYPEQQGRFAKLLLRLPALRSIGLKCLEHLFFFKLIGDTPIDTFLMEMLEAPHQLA

CCC(=O)OCC=Cc1ccccc1
not listed: [18]
inactive: all other assays above

COc1ccc(C(C)=O)cc1
inactive: [1] | [2] | [18]

CC(=O)Nc1cc(S(=O)(=O)O)cc2cc(S(=O)(=O)O)c(N=Nc3ccccc3)c(O)c12
inactive: [1] | [2] | [3] | [18] | [9]

O=Cc1ccccc1O
inactive: [1] | [2] | [3] | [9]

CN(C)c1ccc(C=O)cc1
inactive: [1] | [2] | [3] | [9]

O=C1CCC(=O)N1
inactive: [1] | [2] | [18]

Nc1ccc(N)c([N+](=O)[O-])c1
not listed: [9]
inactive: all other assays above

S=c1[nH][nH]c(=S)s1
inactive: [1] | [2] | [3] | [18] | [9]

CCCO[Si](OCCC)(OCCC)OCCC
not listed: [12] | [18]
inactive: all other assays above
